KCNQ2 inh: inhibitors of rat KCNQ2 potassium channel; B-score at 10 µM; O88943; CHO-K1 KCNQ2, FluxOR thallium flux, 20 min; active compounds read low; hit rate 1.1% among 310,000;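 active means fluorescence ratio B-score at most minus 3 library SDs, with starting brightness B-score within 2 library SDs, cut at about -5.5 in these data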
KCNQ2 pot: KCNQ2 (rat) channel potentiation | O88943 | CHO-K1 KCNQ2, FluxOR thallium flux fluorescence; active compounds read high | B-score at 10 µM | hit rate 0.54% among 310,000 | AID 2239;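 active means fluorescence ratio B-score at least 3 SD of library B-scores, with initial fluorescence B-score within 3 of them, cut at about 5.3 in these data; same plate scores as AID 2156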;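 further: B-score of peak minus minimum over baseline fluorescence ratio after K+ and Tl+ stimulus; positive B-score means potentiation of KCNQ2 with more thallium influx and brighter signal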
The depositor's hits bear a star; i = inactive; / = no result shown; ! = not confirmed by another sample. Shown are actives, neighbours in structure and some others; about 1.6% of the full set was active somewhere.

SMILES	KCNQ2 inh	KCNQ2 pot
CCn1c(CNc2ccc(C)cc2)nnc1SCC(=O)NCc1ccccc1	i	/
CC(C)Cc1nnc(NC(=O)c2cc([N+](=O)[O-])ccc2N2CCOCC2)s1	i	1.7
COc1ccc(/C=C2/SC(=S)N(NS(=O)(=O)c3ccc(C)cc3)C2=O)cc1	i	5.1
CCN(CC)S(=O)(=O)c1ccc(NC(=O)COC(=O)CCc2cc(OC)c(OC)c(OC)c2)cc1	i	0.56
CCCCOC(=O)c1ccc(NC(=S)NC(=O)c2c(Br)c(C)nn2C)cc1	i	9.6*
O=C(COC(=O)C12CC3CC(CC(Br)(C3)C1)C2)N1CCOCC1	i	0.07
Cc1cccc(N2CCN(S(=O)(=O)c3c(C)[nH]c(C)c3C(=O)N3CCCC3)CC2)c1C	i	/
N#Cc1nc(COc2ccc(Cl)cc2Cl)oc1N1CCN(c2ccccc2)CC1	-7.7*	-7.7
Cc1cccc(NC(=O)C(=O)NCC2CCCN2S(=O)(=O)c2ccccc2)c1 (stereo not given)	i	0.32
Cc1ccc(C(c2nnnn2C2CCCCC2)N2CCc3ccccc32)cc1 (stereo not given)	-5.6*	-5.6
CCSc1n[nH]c2nc3c(c(=O)n12)C1(CCCC1)Cc1ccccc1-3	i	/
COc1cc(C(=O)NCc2ccc(S(N)(=O)=O)cc2)ccc1OCC(=O)Nc1cccc(C(F)(F)F)c1	i	0.37
C=CCn1c(=O)c(C(=O)Nc2ccccc2C(=O)OCC)c(O)c2ccccc21	i	/
COc1cccc2c1OC1(C)CC2NC(=O)N1c1cccc(C(=O)Nc2ccc3c(c2)OCCO3)c1 (stereo not given)	-6.7*	-6.7
CC(=O)N(CCP(=O)(c1ccccc1)c1ccccc1)Cc1ccco1	i	/
CCN(CC)CC#CCOC(c1ccccc1)c1ccccc1	i	/
Cc1ccc(S(=O)(=O)NCCC(=O)Nc2ccc(C)cc2C(=O)c2ccccc2)cc1	i	5.4*
Cc1onc(-c2c(Cl)cccc2Cl)c1C(=O)N=C(N)N1CCCC1	i	/
COc1cc(CC(=O)N/N=C/c2ccc([N+](=O)[O-])cc2)c([N+](=O)[O-])cc1OC	i	/
COc1cc(CN2CCCC(N3CCc4ccccc4C3)C2)c(Cl)cc1O (stereo not given)	i	/
COC(=O)c1ccc(COc2ccccc2/C=C(\C#N)C(=O)Nc2c(C)cc(C)cc2C)cc1	-7.2*	-7.2
CC(C)=CCC/C(C)=C/CCC(C)NCCN1CCNCC1 (stereo not given)	i	/
O=S(=O)(c1ccc(Cl)cc1)N1CCCC1c1nc(-c2ccc(Cl)cc2)no1 (stereo not given)	i	/
O=C(NC1(O)C(=O)c2ccccc2C1=O)c1ccc(C(F)(F)F)cc1	i	/
COc1cc(C2=NOC(C(=O)N3CCCCCC3)C2)cc(OC)c1OC (stereo not given)	-6.6*	-6.6
SMILES	KCNQ2 inh	KCNQ2 pot
Cc1c(Cl)cccc1-n1c(SCC(=O)NCc2ccccc2Cl)nnc1-c1ccncc1	-6.4*	-6.4
CCOc1cc(CNC2CCCC2)ccc1OCc1ccccc1Cl	i	/
CS(=O)(=O)N(CC(=O)N1CCc2ccccc2C1)c1cccc(F)c1	i	/
Cc1cc(C)cc(N(CC(=O)Nc2ccccc2-c2ccccc2)S(=O)(=O)c2ccccc2)c1	i	/
O=C(NC1CCCC1)C1CC(O)CN1C(=O)Nc1ccccc1 (stereo not given)	i	/
CC(c1cccs1)N(Cc1ccco1)C(=O)Nc1ccc(Cl)c(Cl)c1 (stereo not given)	-13*	-13
CCOc1ccc(OCc2ccc(C(=O)N3CCc4ccccc4C3)o2)cc1	-6.1*	-6.1
O=C(CCCN1CCOCC1)c1ccc2c(c1)OCCO2	i	0.39
COC(=O)/C(=C\Nc1ccc(Oc2ccc(F)cc2F)nc1)NC(=O)c1ccccc1	i	0.32
O=C(CSc1nnc(COc2ccc(Cl)cc2)o1)N1c2ccccc2CCc2ccccc21	-9.4*	-9.4
CCCc1cc(-c2n[nH]c(=S)n2CC(C)C)cs1	i	6.4*
CC1CCc2sc(C(=O)NC(C)C3CCCO3)cc2C1 (stereo not given)	-6.1*	-6.1
CCN(CC(=O)Nc1ccccc1OC)C(=O)CCOc1ccc(C(C)(C)C)cc1	-6.3*	-6.3
CCOC(=O)CNC(=O)Cn1cnc2c(nnn2-c2ccc(OC)cc2)c1=O	i	/
COc1ccc(N=C2S/C(=C\c3ccc(C)o3)C(=O)N2CC(C)C)cc1	-6.1*	-6.1
CC(C)c1ccccc1NC(=S)NC1CCCCC1	i	/
O=C(Nc1cc(S(=O)(=O)N2CCOCC2)ccc1N1CCCC1)c1cccnc1Cl	i	/
O=C(O)c1cccc(N/N=C/c2cc(Br)cc(Br)c2O)c1	i	5.8*
COC(=O)C1=C(C)N(Cc2ccccc2)C(=O)/C1=C\c1ccco1	-5.7*	-5.7
CCN(CC)C(=O)/C(=C/c1ccc2c(c1)OCO2)NC(=O)c1ccc(Br)cc1	-5.9*	-5.9
O=C(Nc1cccc(C(F)(F)F)c1)c1cccnc1	i	1.8
Nc1nc(Cl)nc2ncn(Cc3ccccc3)c12	i	/
CN1CCC(N(C)S(=O)(=O)c2ccc(NC(=O)COc3cccc(C(F)(F)F)c3)cc2)CC1	i	/
CN(C)CC/C=C1\c2ccc(F)cc2Sc2cc(F)c(Cl)cc21	i	/
CC1(c2ccccc2)CC(C)(C)N2C(=O)Cc3cccc1c32 (stereo not given)	-7.7*	-7.7
SMILES	KCNQ2 inh	KCNQ2 pot
Cc1cc(C)n(CC(=O)NC2CCCN(Cc3ccc(Cl)cc3)C2)n1 (stereo not given)	i	0.48
CCOC(=O)c1ccccc1NC(=O)c1cn(-c2ccc(C)c(C)c2)c(=O)c2ccccc12	-6.4*	-6.4
Cc1ccccc1NC(=O)CSCc1nc(N)nc(Nc2ccccc2C)n1	i	5.7*
C/C(O)=C(/C=Nc1ccccc1)C(=O)Nc1ccccc1	i	/
CS(=O)(=O)CCC(C(=O)O)N1C(=O)c2ccc(Oc3ccc(Cl)cc3)cc2C1=O (stereo not given)	i	0.89
CCCCc1nc2ccccc2c(=O)n1NC(=O)c1c(O)c2c(n(CC(C)C)c1=O)CCCC2	i	/
COc1ccc(NS(=O)(=O)c2cc3c4c(c2)CCN4C(=O)CC3)c(OC)c1	i	/
CN(Cc1ccccc1)C(=O)c1nc2ccccn2c1CN1CCc2sccc2C1	-5.9*	-5.9
Cc1coc2c(C)c3oc(=O)c(CCC(=O)NCc4ccccn4)c(C)c3cc12	i	/
O=C1C=CC(=O)N1N(c1ccccc1)c1ccccc1	-6.2*	-6.2
CCNC(=S)N1CCCC(C(N)=O)C1 (stereo not given)	i	0.83
CCN(c1cccc(C)c1)S(=O)(=O)c1ccc(-c2ccc(=O)[nH]n2)o1	i	1.8
O=C(CSc1nnc(NC(=O)C2CC2)s1)NCc1ccccc1	i	0.94
O=C(Nc1cc(C(F)(F)F)ccc1N1CCCCC1)c1cccc([N+](=O)[O-])c1	i	2.3
O=C(CSCc1cc(=O)n2ccsc2n1)Nc1ccc(F)cc1	i	1
OCCOCCn1c(C2CCCN2c2nc(-c3ccc(F)cc3)cs2)nc2cc(Cl)c(Cl)cc21 (stereo not given)	i	/
Cc1cc(NC(=O)CSc2nnc(COc3cccc(C)c3C)n2Cc2ccco2)no1	i	0.07
Cn1cccc1Cc1nnc(SCC(=O)NCc2ccccc2Cl)n1-c1ccc(F)cc1	-7.2*	-7.2
CCN(CC)S(=O)(=O)c1ccc(N2CCCC2)c(NC(=O)CC(C)(C)C)c1	i	0.56
O=C(NC(=S)Nc1ccccc1)c1ccc(-c2ccccc2)cc1	i	0.29
Fc1ccc(-n2cc(-c3ccccc3)c3c(NN4CCOCC4)ncnc32)cc1	i	0.01

High-throughput results deposited in PubChem by Johns Hopkins Ion Channel Center.
